Bioassay records as filed in PubChem.
Tau fluor cs: counter-screen for tau fibril formation inhibitors; tau K18 P301L Alexa594 fluorescence, heparin fibrillization; Potency, µM (highest dose often 57.7 µM), inactives show top-dose activity change, negative = decrease; 280,000 tested, 0.93% active; further: potency means the concentration at half of the fitted maximal effect; nearly all actives have a fitted effect of over 55% in size
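Human K18 P301L tau (15 uM unlabeled plus 0.24 uM Alexa 594-labeled, final) in 100 mM sodium acetate pH 7 was mixed with compound and 20 uM heparin and incubated 6 hr at 37 C.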
FBPA coupling cs: inhibits coupling enzyme system, counter-screen for aldolase hits; coupling enzyme system counterscreen, AmpLite Red fluorescence; activity change, negative = inhibition, % at 58.2 µM, hits read low; 290,000 tested, 0.67% active; AID 2472; in the data active means activity change below about -30%
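Fluorescence at 525 nm excitation and 598 nm emission measured inhibition of the coupled detection system without aldolase. Compounds (at 57.5 uM final) were preincubated 10 min at room temperature with coupling enzyme reagent before a 20 min substrate/AmpLite Red step.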
USP1 inh: inhibitors of human USP1/UAF1 deubiquitinase; AID 743255; 390,000 tested, 0.23% active; recombinant USP1/UAF1, Ub-Rhodamine cleavage fluorescence; O94782; Potency, µM (doses to about 57.1 µM), for inactives: top-dose activity change, negative = inhibition, actives largely listed as inhibitors; further: potency means the concentration at half of the fitted maximal effect; nearly all actives have a fitted effect of over 60% in size
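Step one: compound is pinned into 1nM USP1/UAF1 in HEPES pH 7.8 buffer with TCEP. Step two: 15 min room-temperature incubation. Step three: Ub-Rho (150nM final) starts cleavage, tracked by fluorescence over six one-minute reads.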
Tau fibril ThT: blocks human tau fibril formation measured by thioflavin T; 270,000 tested, 2.1% active; Potency, µM (doses to about 57.4 µM), without a hit: at the highest dose activity, negative = inhibition, hits mostly inhibitors; P10636; AID 1460; recombinant tau K18 P301L (four-repeat tau fragment), heparin-induced fibrillization, ThT fluorescence; further: potency means the concentration at half of the fitted maximal effect; nearly all actives have a fitted effect of over 55% in size
Target sequence (P10636 561-689 P618L limits assumed): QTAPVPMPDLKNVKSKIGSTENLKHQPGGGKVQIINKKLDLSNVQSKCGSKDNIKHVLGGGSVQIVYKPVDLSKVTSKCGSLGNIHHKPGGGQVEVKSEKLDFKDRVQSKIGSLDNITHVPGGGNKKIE
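Heparin-induced (20 uM) aggregation of recombinant human K18 P301L tau, 15 uM unlabeled with 0.24 uM labeled, pH 7 acetate buffer, 6 hr at 37 C with compound. Fibrils quantified by 30 uM ThT fluorescence after 1 hr ambient incubation.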
Tau FP inhib: inhibitors of human tau fibril formation; K18 P301L tau heparin fibrillization, Alexa594 FP, 6 h; Potency, µM (highest dose often 57.7 µM), inactives show at the top dose activity, negative = inhibition, hits mostly inhibitors; 280,000 tested, 0.39% active; further: potency means the concentration at half of the fitted maximal effect; nearly all actives have a fitted effect of over 55% in size
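Recombinant K18 P301L […], labeled with Alexa 594 at 0.24 uM over 15 uM unlabeled; heparin inducer 20 uM final; 37 C, 6 hr; FP endpoint.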
* marks the source's active call; other numbers are inactive results; ? = inconclusive; · = no result shown; [ ] = another dose, or the depositor's remark. Sampled rows, rich in hits. Any-hit rate of the full collection: about 2.3%. Unless noted, the call rests on the fitted dose curve; in most records, active means well fitted curve in the direction sought with a large enough effect; inconclusive means small, poorly fitted or top-dose-only effect, or another doubt; inactive means no such curve, though single readings can be large; an effect the other way counts as inactive or inconclusive. On the % scale 0 is the no-effect control and ±100 the full control effect.

SMILES	Tau fluor cs	FBPA coupling cs	USP1 inh	Tau fibril ThT	Tau FP inhib
CCn1cc(C(=O)N2CCN(c3ccccc3F)CC2)c(=O)c2cc(S(=O)(=O)N(C)C3CCCCC3)ccc21	-12%	·	-14%	-11%	-13%
O=C(NCc1ccco1)c1ccc2nc3sc4c(c3c(=O)n2c1)CCCC4	-22%	-2	·	14µM*	22µM*
O=C1C(Cl)=C(NS(=O)(=O)c2ccc([N+](=O)[O-])cc2)C(=O)c2ccccc21	2.5µM*[quencher]	-21	-22%	2µM*	8.9µM*
COc1ccc(NC(=O)CCn2c(-c3ccc(F)cc3)cc(C(C)=O)c2C)c(OC)c1	-21%	·	-16%	-11%	3%
O=C(Nc1ccccc1)C1=C(c2ccccc2)S(=O)(=O)CCS1(=O)=O	-20%	1	-21%	28µM*	22µM*
CCC(=O)N1CCc2cc(S(=O)(=O)NCCC(=O)NCc3ccc(OC)cc3)ccc21	-12%	·	-21%	-5%	-9%
Cc1cc(Cl)ccc1OCC(=O)N(Cc1ccco1)Cc1ccco1	-14%	·	-28%	-13%	-3%
COc1ccc(OCc2nnc(SCC(=O)c3c(N)n(C)c(=O)n(C)c3=O)n2-c2ccccc2F)cc1	-14%	6	·	4%	-5%
CC1(C)N=C(SCc2ccc(F)cc2)c2ccccc2N1	11µM*[quencher]	·	-13%	?	-5%
CC(C)(C)c1ccc(OCc2ccc(C(=O)N/N=C/c3ccc([N+](=O)[O-])cc3)o2)cc1	8.9µM*[quencher]	0	2%	?	6%
Cc1ccccc1OCc1nc2ccccc2n1Cc1ccccc1Cl	-11%	·	-8%	?	-2%
CN1/C(=C/C(=S)NC(=O)C2(C)CC2(Cl)Cl)C(C)(C)c2ccccc21 (configuration not stated)	-18%	0	-28%	13µM*	-10%
CC(=O)C1=C(c2ccccc2)N(C(C)=O)n2c(C)nnc2S1	-17%	2	?	11µM*	?
CC(C)C[C@@H](CC(=O)N[C@H](CC(=O)N[C@@H]1CCNC[C@H]1C(=O)N[C@H](CC(=O)N[C@@H](CCC(=O)O)CC(=O)O)CC(C)C)C(C)C)NC(=O)[C@@H]1CCCC[C@H]1N	-4%	0	·	-5%	-9%
S=C(NNC(=S)Nc1ccc(Cl)cc1)NNc1ccccc1	·	·	-25%	·	·
C(=N\Nc1nc2ccccc2[nH]1)/c1c[nH]c2ccccc12	16µM*[quencher]	0	-23%	13µM*	10%
Cc1ccc2c(c1)C(=O)[C@@]1(O)CCN(c3ccccc3)C1=N2	-20%	6	·	20µM*	-5%
COc1ccccc1CNc1nc(-c2ccc(N(C)C)cc2)nc2ccccc12	11µM*[quencher]	-32*	·	16µM*	?
CCOc1ccccc1NC(=O)CSc1nc2c(sc3ccccc32)c(=O)n1CCCC(=O)NC1CCCC1	-9%	·	-5%	0%	-6%
COC(=O)[C@H]1[C@H]2C[C@@H]3c4[nH]c5cc(OC)ccc5c4CCN3C[C@H]2C[C@@H](OC(=O)c2cc(OC)c(OC)c(OC)c2)[C@@H]1OC	13µM*[quencher]	·	-17%	?	7%
O=C(c1ccccc1)c1ccc2nc(Nc3cc(Cl)ccc3O)c3nncn3c2c1	18µM*[quencher]	·	?	-10%	?
CCC(=O)Nc1cccc(-c2cn3c(C)csc3n2)c1	-8%	·	-24%	?	-9%
Cc1cccc(OCCCC(=O)Nc2ccc(N(C)C)cc2)c1	-23%	-3	-9%	13µM*	16%
Oc1sc(C=Nc2ccccc2)c2ccccc12	14µM*[quencher]	-7	28µM*	?	-7%
C/C(=N\Nc1cc(C)nc(-c2ccccc2O)n1)c1ccccc1O	10µM*[quencher]	-1	-22%	?	?
SMILES	Tau fluor cs	FBPA coupling cs	USP1 inh	Tau fibril ThT	Tau FP inhib
CCOC(=O)c1c(CSc2ccc(C)cc2)oc2ccc(O)cc12	?	2	-11%	?	32µM*
COc1cc(CNc2ccc(N3CCCC3)cc2)cc(Cl)c1OC	?	-27	?	4µM*	?
O=C(Nc1ccccc1N1CCOCC1)C1=NN(c2c(F)c(F)cc(F)c2F)C(=O)CC1	·	·	-28%	·	·
Cc1cc[n+](-c2nc3ccccc3nc2C(=C=[N-])C#N)cc1	-4%	-41*	-10%	-10%	-6%
Cc1ccc(OCCNc2cc(N3CCN(CCO)CC3)ccc2[N+](=O)[O-])cc1C	?	-1	-23%	16µM*	-8%
COc1cccc(NC(=O)Nc2ccc(C(C)(C)C)cc2)c1	28µM*[quencher]	-3	?	-10%	?
COc1ccc(C(=O)NCCn2cc(SCC(=O)Nc3ccc4c(c3)OCCO4)c3ccccc32)cc1	?	·	-15%	?	?
C/C(=N\Nc1ccccc1)c1cc2ccccc2oc1=O	?	-3	-2%	11µM*	?
COCC(=O)N1CCc2nc(-c3ccccc3)c3c(c2C1)CO[C@@H](C)C3	-4%[11.6 µM]	2	·	0%[11.5 µM]	0%[11.6 µM]
Oc1ccc(/C=N/NC(=S)Nc2cccnc2)c(O)c1O	11µM*[quencher]	-63*	?	1.6µM*	2µM*
Cn1cccc1/C=C1\SC(=Nc2ccccc2)NC1=O	?	1	-5%	13µM*	1%
CCCCCCCC1=CC2=C(Cl)C(=O)C(C)(OC(C)=O)C(=O)C2=CO1 (configuration not stated)	-27%	0	·	?	-3%
O=C(NCCc1ccccc1)C(c1ccccc1F)N(C(=O)c1csnn1)C1CC1 (configuration not stated)	·	0	-19%	·	·
CC(=O)N1CCCc2cc(S(=O)(=O)N3CCC(C(=O)NC4CCC(C)CC4)CC3)ccc21 (configuration not stated)	1%	·	-12%	9%	7%
Cc1cc2c(NC(=O)Nc3ccc(C(F)(F)F)cc3)cccc2nn1	?	-29	-18%	?	28µM*
COc1cc(NS(=O)(=O)c2ccc(Nc3nc(-c4cccc([N+](=O)[O-])c4)cs3)cc2)nc(OC)n1	?	4	-26%	18µM*	?
CCC1CN(C(=O)N2CCC(C(=O)NCCCc3ccccc3)CC2)c2ccccc2O1 (configuration not stated)	8.9µM*[quencher]	·	-7%	-19%	13%
O=C1/C(=C/c2ccc(O)cc2)SC(=S)N1CC1CCCO1 (configuration not stated)	13µM*[quencher]	9	?	10µM*	?
